This note sets out measurements from PubChem BioAssay.

The source made the active and inactive calls.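 Rule for the calls, unless noted: active = fluorescence slope after compound addition differing from the mean of all screened samples at 99.7% confidence, in either direction; inactive = the rest.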

Assay [1] in a line: inhibitors of TNFa-induced NFkB p65 translocation, primary screen, imaging, HUVEC, MLSMR starter and 10KST1 sets (AID 438;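 active = inhibition above 20% together with a positive visual image hit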;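 note: compound added about 3h40 before a 20 min TNFalpha stimulation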;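 for inhibition: signal is the nuclear over cytoplasmic p65 intensity ratio per well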). The conditions noted are these: HUVEC TNFa-induced p65 nuclear translocation; cell count: measured here: nuclei count (cytotoxicity indicator), at 2.08 µM; inhibition: at 2 µM, stronger effect = higher value, 0% TNFa-plus-vehicle, 100% no-TNFa wells.
The nature of assay [2]: reduction of polyQ htt aggregates in cells – imaging, exon1htt(103Q)mCFP cells, high-content imaging, primary screen (AID 483;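 active = visual image review flags a hit and inhibition of aggregation exceeds 20%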;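 note: compound exposure lasted 3 days before fixation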;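 for nuclei count: percent of the per-plate median nuclei count of sample wells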). The conditions noted are these: exon1htt(103Q)mCFP cell line, aggregate imaging, at 2 µM; inhibition of aggregation: stronger effect = higher value; nuclei count: measured here: cell count, toxicity.
Assay [3] can be described thus: endothelial E-selectin expression blockers – imaging, HUVEC, immunofluorescence, MLSMR starter and 10KST1 sets, primary screen (AID 487;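 active = visually confirmed hit in the image check and inhibition above 20%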;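 for inhibition: signal is fraction of cell area covered by stained E-selectin grains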;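 for nuclei count: 100% = median nuclei count of all wells on the same plate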). Conditions: HUVEC TNFalpha-induced E-selectin immunofluorescence imaging, at 2 µM; inhibition: stronger effect = higher value; nuclei count: measured here: cell number, toxicity.
Assay [4] concerns the target Voltage-gated potassium channel subunit beta-2 (Rattus norvegicus) (UniProt P62483). In words: inhibitors of rat Kvbeta2 reductase activity – biochemical, NADPH fluorescence, primary screen (AID 622;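 active = fluorescence slope higher than the sample average by over 3 SD, cut at about -0.22 in these data, passing the limit was not always enough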;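 note: slope of raw intensity against log time taken from 70 to 1610 s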). The conditions noted are these: recombinant KvBeta, 4-cyanobenzaldehyde reduction, at 10 µM, stronger effect = higher value.
Assay [5] has the same target. In words: enhancers of rat Kvbeta2 NADPH turnover – biochemical, NADPH fluorescence, primary screen (AID 623;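 active = NADPH fluorescence slope more negative than the mean of all samples by about 3 SD, 99.7% confidence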;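 note: fluorescence intensity change per second fitted from 20 to 320 s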). The conditions noted are these: Recombinant KvBeta, NADPH fluorescence decrease slope, 10 min; at 10 µM; stronger effect = lower value.
For assay [6], the target named is Alpha-2C adrenergic receptor (Homo sapiens) (UniProt P18825). In words: compounds altering alpha2C-coupled GIRK flux – cell-based, HEK293 alpha2C/GIRK1/2, thallium flux, primary screen (AID 624).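 Note: slope of fluorescence ratio to pre-addition baseline per second over 15 to 24 s.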 Conditions: thallium flux BTC fluorescence, at 10 µM, actives lie on both sides.
Sequence of Alpha-2C adrenergic receptor (Homo sapiens) (P18825 whole entry, looked up): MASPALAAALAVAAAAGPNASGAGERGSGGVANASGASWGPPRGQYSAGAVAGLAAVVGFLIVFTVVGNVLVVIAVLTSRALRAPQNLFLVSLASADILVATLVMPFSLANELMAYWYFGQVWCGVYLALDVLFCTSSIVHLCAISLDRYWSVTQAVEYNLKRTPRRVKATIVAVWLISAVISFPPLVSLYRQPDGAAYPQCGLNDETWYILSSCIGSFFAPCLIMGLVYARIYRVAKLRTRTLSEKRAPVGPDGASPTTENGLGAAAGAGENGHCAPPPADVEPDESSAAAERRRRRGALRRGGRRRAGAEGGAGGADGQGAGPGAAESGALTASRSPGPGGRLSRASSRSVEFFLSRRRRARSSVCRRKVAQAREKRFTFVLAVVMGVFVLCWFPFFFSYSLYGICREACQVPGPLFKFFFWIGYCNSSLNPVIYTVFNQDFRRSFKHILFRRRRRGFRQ
The nature of assay [7]: blockers of RIG-like receptor reporter activation – cell-based, Sendai virus stimulus, luciferase, 10K MLSCN set, TLR/RLR signaling modifier project, primary screen (AID 602276;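 active = inhibition at or above 50% at 10 µM; inactive = inhibition below 50%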;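 note: firefly luciferase from ISG56 promoter only with Renilla not read in this screen; 0% = Sendai virus plus DMSO and 100% = medium plus DMSO without virus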). Conditions: HEK293 RL24 IRF3 luciferase reporter, at 10 µM, stronger effect = higher value. A general note: A reporter such as luciferase makes a cellular process visible.
Assay [8] in a line: TLR3 IRF3 reporter activation blockers – cell-based, poly I:C stimulus, luciferase, 10K MLSCN set, primary screen (AID 602277;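 active = inhibition of the reporter signal at or above 50%; inactive = inhibition below 50%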). Conditions: HEK293-TLR3 RL24 IRF3 luciferase reporter, at 10 µM, stronger effect = higher value.

Sequence of Voltage-gated potassium channel subunit beta-2 (Rattus norvegicus) (P62483 whole entry, looked up): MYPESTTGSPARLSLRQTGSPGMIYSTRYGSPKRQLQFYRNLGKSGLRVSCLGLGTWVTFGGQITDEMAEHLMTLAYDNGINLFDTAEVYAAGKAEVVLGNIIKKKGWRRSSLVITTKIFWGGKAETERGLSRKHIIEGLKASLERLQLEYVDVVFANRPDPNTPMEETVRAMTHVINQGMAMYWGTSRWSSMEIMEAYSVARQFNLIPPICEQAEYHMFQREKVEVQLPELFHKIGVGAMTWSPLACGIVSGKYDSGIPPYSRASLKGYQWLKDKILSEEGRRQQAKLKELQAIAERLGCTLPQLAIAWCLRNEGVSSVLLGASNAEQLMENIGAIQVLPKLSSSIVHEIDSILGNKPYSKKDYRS

Broadly, the inhibition is the change of the read-out against control, counted positive when it falls. For `c1ccc(N2CCN(Cc3ccnc4ccccc34)CC2)cc1`, the cell count in assay [1] was 424. Besides, the inhibition in assay [1] is 5.4% (inactive); in assay [3], 43.4% (inactive); in assay [7] it was -12.4% (inactive); in assay [8], -22.2% (inactive). Further, the inhibition of aggregation in assay [2] was 10.4% (inactive). The nuclei count in assay [2] is 83.9%; in assay [3] it was 102%. Besides, the fluorescence slope in assay [4] was -0.477 (inactive). Further, the NADPH fluorescence slope in assay [5] was -3.9e-05 (inactive). The slope in assay [6] is 0.0043 (inactive).
For the molecule `C=CCOc1ccc(/C(CC)=N/O)c(OC)c1`, the cell count in assay [1] is 387. Moreover, the inhibition was 15.3% (inactive) in assay [1], -29.6% (inactive) in assay [3], -7.92% (inactive) in assay [7] and 0.412% (inactive) in assay [8]. For the same molecule, the inhibition of aggregation in assay [2] is -5.5% (inactive). The results for the nuclei count in assay [2] and in assay [3] were 54.4% and 117%, respectively. For the same molecule, in assay [4], the fluorescence slope was -0.442 (inactive). Further, the NADPH fluorescence slope in assay [5] was -3.1e-05 (inactive). The slope in assay [6] is 0.00515 (inactive).
Consider `O=C(c1ccco1)N1CCN(C(=O)c2cc3c(s2)-c2ccccc2OC3)CC1`, for which the cell count in assay [1] turned out to be 684. Also, the inhibition in assay [1] is -5% (inactive); in assay [3] it was 4.9% (inactive); in assay [7], -15% (inactive); in assay [8], -25.8% (inactive). In assay [2], the inhibition of aggregation was -23% (inactive). Further, the nuclei count in assay [2] was 131%; in assay [3], 102%. The fluorescence slope in assay [4] was -0.0429 (inactive). For the same molecule, in assay [5], the NADPH fluorescence slope was 3.2e-05 (inactive). In assay [6], the slope was 0.00801 (inactive).
Turning to `COc1cc(CN(C)CC(=O)c2[nH]c(C)c(C(C)=O)c2C)ccc1OC(F)F`, the cell count in assay [1] was 443. Also, the inhibition in assay [1] is 1.6% (inactive); in assay [3], -86.8% (inactive); in assay [7] it was -17.1% (inactive); in assay [8] it was -82.6% (inactive). Also, the inhibition of aggregation in assay [2] was -11% (inactive). The values for the nuclei count in assay [2] and in assay [3] were 95.9% and 129%, respectively. For the same molecule, in assay [4], the fluorescence slope was -0.616 (inactive). For the same molecule, the NADPH fluorescence slope in assay [5] was -2.3e-05 (inactive). Moreover, the slope in assay [6] was 0.00408 (inactive).
In the case of `CC1=C(C(N)=O)C(c2cccnc2)n2nc(SCc3ccccc3Cl)nc2N1` (centres undefined), the cell count in assay [1] was determined as 533. In addition, the inhibition in assay [1] is -21.6% (inactive); in assay [3], -130% (inactive); in assay [7] it was -20.3% (inactive); in assay [8] it was 19.5% (inactive). The inhibition of aggregation in assay [2] is -13.4% (inactive). The nuclei count in assay [2] turned out to be 104%; in assay [3] it was 107%. Further, the fluorescence slope in assay [4] was -0.463 (inactive). The NADPH fluorescence slope in assay [5] is -5.4e-05 (inactive). Also, the slope in assay [6] was 0.00786 (inactive).
Take `COc1ccc(-c2nnc(-c3cccs3)o2)cc1OC`: the cell count in assay [1] is 384. Also, the inhibition in assay [1] was -0.2% (inactive); in assay [3], 67.8% (active); in assay [7], -76.7% (inactive); in assay [8], -170% (inactive). The inhibition of aggregation in assay [2] was 6.2% (inactive). Also, the nuclei count amounted to 99% in assay [2] and 94.7% in assay [3]. The fluorescence slope in assay [4] was -0.343 (inactive). For the same molecule, the NADPH fluorescence slope in assay [5] was 3e-05 (inactive). Moreover, the slope in assay [6] is 0.00689 (inactive).
Regarding `COc1ccccc1S(=O)(=O)Cc1ccc(C(=O)N2CCN(c3ccc(C)cc3)C(C)C2)o1` (centres undefined), the cell count in assay [1] was 566. Besides, the inhibition in assay [1] was 6.1% (inactive); in assay [3], -2.9% (inactive); in assay [7], 16.6% (inactive); in assay [8], 22.5% (inactive). Besides, the inhibition of aggregation in assay [2] was -8.4% (inactive). Also, the values for the nuclei count in assay [2] and in assay [3] were 117% and 91.7%, respectively. For the same molecule, the fluorescence slope in assay [4] was -0.527 (inactive). In addition, the NADPH fluorescence slope in assay [5] was -2.9e-05 (inactive). In addition, the slope in assay [6] was 0.00593 (inactive).
With `O=C(CCC(=O)N1CCc2ccccc2C1)N1CCN(S(=O)(=O)c2ccccc2)CC1`, in assay [1], the cell count was 361. Further, the inhibition was -2.5% (inactive) in assay [1], -14.3% (inactive) in assay [3], -9.4% (inactive) in assay [7] and 5.93% (inactive) in assay [8]. For the same molecule, the inhibition of aggregation in assay [2] is -6.9% (inactive). Also, the results for the nuclei count in assay [2] and in assay [3] were 131% and 102%, respectively. In addition, the fluorescence slope in assay [4] is -0.45 (inactive). For the same molecule, in assay [5], the NADPH fluorescence slope is -1.8e-05 (inactive). In assay [6], the slope was 0.00506 (inactive).
`CSCCC(NC(=O)c1occc1C)C(=O)O` (centres undefined): in assay [1], the cell count turned out to be 361. The inhibition in assay [1] was 4% (inactive); in assay [3], -91.1% (inactive); in assay [7], 7.31% (inactive); in assay [8] it was 21.8% (inactive). The inhibition of aggregation in assay [2] was -17.4% (inactive). The nuclei count was determined as 108% in assay [2] and 149% in assay [3]. Moreover, the fluorescence slope in assay [4] is -0.351 (inactive). Also, the NADPH fluorescence slope in assay [5] was -6.3e-05 (inactive). Also, the slope in assay [6] is 0.00359 (inactive).
Consider `CCn1c2ccccc2c2cc(N)ccc21`, for which, in assay [1], the cell count amounted to 705. The inhibition in assay [1] is -34.5% (inactive); in assay [3], -37.7% (inactive); in assay [7], 8.66% (inactive); in assay [8] it was 15.3% (inactive). Moreover, the inhibition of aggregation in assay [2] is 17.8% (inactive). In addition, the nuclei count in assay [2] amounted to 91.5%; in assay [3], 107%. In assay [4], the fluorescence slope is -0.458 (inactive). Moreover, the NADPH fluorescence slope in assay [5] was 5.8e-06 (inactive). Moreover, the slope in assay [6] was 0.00355 (inactive).
As to `Cc1c(N(C)C)nc2ccccc2c1N`, in assay [1], the cell count was determined as 575. Further, the inhibition in assay [1] is -3.8% (inactive); in assay [3], 42.5% (inactive); in assay [7] it was 13.7% (inactive); in assay [8] it was 20.7% (inactive). Besides, in assay [2], the inhibition of aggregation is -19.4% (inactive). The figures for the nuclei count in assay [2] and in assay [3] were 99.7% and 81.2%, respectively. Moreover, the fluorescence slope in assay [4] is -0.361 (inactive). Moreover, the NADPH fluorescence slope in assay [5] is -1.5e-05 (inactive). The slope in assay [6] was 0.00599 (inactive).
Regarding `CC(C)C(OC(=O)c1ccco1)C(=O)NCc1ccccc1` (centres undefined), the cell count in assay [1] was 489. Also, the inhibition was 5% (inactive) in assay [1], -122% (inactive) in assay [3], 11.3% (inactive) in assay [7] and 10.5% (inactive) in assay [8]. Also, the inhibition of aggregation in assay [2] was -10.8% (inactive). Besides, the results for the nuclei count in assay [2] and in assay [3] were 108% and 126%, respectively. For the same molecule, in assay [4], the fluorescence slope is -0.443 (inactive). Also, the NADPH fluorescence slope in assay [5] was 2.2e-05 (inactive). The slope in assay [6] is 0.00599 (inactive).
As for `CC(NC(=O)COc1ccccc1)C(=O)NC1=NCCS1` (centres undefined), the cell count in assay [1] came to 356. Moreover, the inhibition in assay [1] was 2% (inactive); in assay [3], -85.5% (inactive); in assay [7], 14.4% (inactive); in assay [8] it was 20.3% (inactive). The inhibition of aggregation in assay [2] is 8.1% (inactive). Also, the nuclei count came out at 104% in assay [2] and 128% in assay [3]. For the same molecule, in assay [4], the fluorescence slope is -0.35 (inactive). The NADPH fluorescence slope in assay [5] was -2.2e-05 (inactive). In addition, the slope in assay [6] is 0.00548 (inactive).
For the molecule `CCCC(=O)N1CC(=O)Nc2ccc(C)cc2C1c1ccc(F)cc1` (centres undefined), in assay [1], the cell count was found to be 698. For the same molecule, the inhibition in assay [1] was -9.1% (inactive); in assay [3] it was -21.3% (inactive); in assay [7], 3.95% (inactive); in assay [8], 24.9% (inactive). For the same molecule, in assay [2], the inhibition of aggregation is 7.9% (inactive). Also, the nuclei count in assay [2] was 103%; in assay [3], 111%. Besides, in assay [4], the fluorescence slope was -0.513 (inactive). In addition, in assay [5], the NADPH fluorescence slope was -3e-05 (inactive). In addition, in assay [6], the slope was 0.00518 (inactive).
